Laboratory results taken from PubChem BioAssay (NCI).
Compounds without any hit were thinned out: in the full panel of roughly 79,000, 15% have a hit. A number with no mark means an inactive call. The source made the active and inactive calls. Rule as the data show it: active = growth inhibition above about 70%; inactive = the rest.

Experiments:
[1] = NCI Yeast Anticancer Drug Screen. Data for the rad50 strain (AID 155);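 also: 0% = growth of vehicle-only cultures of the same strain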; settings: S. cerevisiae rad50 strain growth inhibition, hits give high values
Summary of the method: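 A DNA repair-deficient yeast mutant serves as the test organism; compound-induced growth inhibition is calculated against vehicle-treated cells.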

[2] = NCI Yeast Anticancer Drug Screen. Data for the mec2-1 strain (AID 157); settings: S. cerevisiae mec2-1 strain, hits give high values
Summary of the method: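 Cells of the genetically defined mec2-1 yeast strain are incubated with test compound. Inhibition of growth is calculated against vehicle-treated controls.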

[3] = NCI Yeast Anticancer Drug Screen. Data for the sgs1 mgt1 strain (AID 161);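 also: 0% = growth of cultures given vehicle only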; settings: S. cerevisiae sgs1 mgt1 strain, hits give high values
Summary of the method: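 Test agents were incubated with a DNA-repair-mutant yeast strain. Growth was then read and compared against vehicle-treated controls.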

[4] = NCI Yeast Anticancer Drug Screen. Data for the cln2 rad14 strain (AID 165);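 also: 0% = growth equal to vehicle treated cultures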; settings: S. cerevisiae cln2 rad14 strain, hits give high values
Summary of the method: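 The screen exposed genetically defined yeast (cln2 rad14) to test compounds and scored growth inhibition relative to vehicle-treated controls.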

[5] = NCI Yeast Anticancer Drug Screen. Data for the bub3 strain (AID 167); settings: S. cerevisiae bub3 mutant strain, hits give high values
Summary of the method: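 Inhibition values come from growth of compound-treated mutant yeast normalised to vehicle-treated controls.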

[6] = NCI Yeast Anticancer Drug Screen. Data for the mlh1 rad18 strain (AID 175); settings: S. cerevisiae mlh1 rad18 strain growth inhibition, hits give high values
Summary of the method: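 Compound-treated yeast growth, normalised to vehicle controls. Strain bears defined DNA repair mutations.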

[7] = at 5.0 µM (retest, dose inferred, filed as 0.5)
[8] = at 50.0 µM (retest, dose inferred, filed as 5.0)

Row | Structure (SMILES) | growth inhibition [1, 7] | growth inhibition [1, 8] | growth inhibition ([1]; at 50.0 µM) | growth inhibition [2, 7] | growth inhibition [2, 8] | growth inhibition ([2]; at 50.0 µM) | growth inhibition [3, 7] | growth inhibition [3, 8] | growth inhibition ([3]; at 50.0 µM) | growth inhibition [4, 7] [%] | growth inhibition [4, 8] | growth inhibition ([4]; at 50.0 µM) | growth inhibition [5, 7] | growth inhibition [5, 8] | growth inhibition ([5]; at 50.0 µM) | growth inhibition [6, 7] | growth inhibition [6, 8] | growth inhibition ([6]; at 50.0 µM)
1 | O=C1OC(=O)c2cccc3cccc1c23 | 51% | 99% (active) | 98.8% (active) | 35% | 99% (active) | 99.1% (active) | 19% | 99% (active) | 98.5% (active) | 23 | 99% (active) | 98.5% (active) | 58% | 99% (active) | 99.5% (active) | 57% | 99% (active) | 98.4% (active)
2 | COc1cc(/C=C2\CCc3ccccc3C2=O)ccc1O | -18% | 99% (active) | 89.2% (active) | -14% | 100% (active) | 92.2% (active) | -28% | 99% (active) | 88% (active) | 5 | 99% (active) | 90.8% (active) | 24% | 99% (active) | 91.5% (active) | -20% | 99% (active) | 84.3% (active)
3 | O=C1c2cccc(O)c2C(=O)c2c(O)cc(CO)cc21 | 58% | 92% (active) | 87% (active) | 52% | 94% (active) | 90.3% (active) | 61% | 93% (active) | 90.5% (active) | 23 | 81% (active) | 88% (active) | 54% | 91% (active) | 89.4% (active) | 82% (active) | 97% (active) | 90.8% (active)
4 | CCN(CC)CCCOC(=O)C(c1ccccc1)C1CCCCC1 (stereo not given) | 4% | 63% | 88.5% (active) | 11% | 71% (active) | 67.5% | 22% | 94% (active) | 90.7% (active) | 13 | 41% | 88.5% (active) | 16% | 83% (active) | 94.1% (active) | 41% | 97% (active) | 98% (active)
5 | CCCCCCCCCCN(CCCCCCCCCC)C1CC(OC2CC(O)(C(O)CO)Cc3c(O)c4c(c(O)c32)C(=O)c2c(OC)cccc2C4=O)OC(C)C1O (stereo not given) | 15% | 87% (active) | 43.5% | 8% | 94% (active) | 93.5% (active) | 10% | 93% (active) | 5.25% | 7 | 88% (active) | 81.8% (active) | 14% | 90% (active) | 90.8% (active) | 17% | 87% (active) | 90.5% (active)
6 | CC(C)OP(=O)(OC(C)C)/C(I)=N/Nc1ccc([N+](=O)[O-])cc1 | -7% | -1% | 68.7% | -6% | 8% | 13.9% | 6% | 37% | 38.4% | -14 | 14% | 13.1% | 1% | -1% | 61.7% | 9% | 4% | 70%
7 | C/C(=N\O)c1ccc2cc(Br)c3ccccc3c2c1 | 12% | 98% (active) | 96.2% (active) | 1% | 98% (active) | 97.4% (active) | -1% | 98% (active) | 98% (active) | -20 | 96% (active) | 96% (active) | 8% | 98% (active) | 95.5% (active) | 3% | 98% (active) | 96.7% (active)
8 | CC(=O)OCc1ccc([N+](=O)[O-])o1 | 2% | 78% (active) | 96.3% (active) | -7% | 22% | 98.3% (active) | 3% | 67% | 64.3% | 0 | 96% (active) | 98.2% (active) | -2% | 73% (active) | 98.9% (active) | 1% | 86% (active) | 98% (active)
9 | CCCCCCCCCCCCCCCCCC[n+]1cccc(C(=O)N2CCOCC2)c1 | 91% (active) | 99% (active) | 99.8% (active) | 86% (active) | 100% (active) | 99.8% (active) | 99% (active) | 100% (active) | 99.8% (active) | 60 | 99% (active) | 99.3% (active) | 86% (active) | 99% (active) | 99.7% (active) | 97% (active) | 100% (active) | 99.8% (active)
10 | CCCCN(CCCC)CCCC(O)c1c2ccc(Cl)cc2nc2ccc(OC)cc12 (stereo not given) | 1% | 24% | 18.1% | -1% | 5% | 30% | 26% | 11% | 18.9% | -3 | 0% | 25.6% | 3% | 10% | 47.8% | 3% | 23% | 70.7% (active)
